According to PubChem BioAssay (NCATS):
“And” between values parts separate entries of the source, which are not always exact repeats. Equal values may be shown once. Inconclusive results are not listed. A call without a number means that no potency is given here. The source made the active and inactive calls. Unless noted, calls follow the shape of the dose curve; as a rule, active = well fitted curve in the direction sought with a large enough effect; inconclusive = small, poorly fitted or top-dose-only effect, or another doubt; inactive = no such curve, though single readings can be large; an effect the other way counts as inactive or inconclusive.

Key:
[1] = biological target: D(1A) dopamine receptor (Homo sapiens) (UniProt P21728); assay: HTS Assay for Allosteric Agonists of the Human D1 Dopamine Receptor: Primary Screen for Antagonists (AID 488983);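 also: calcium flux response to an EC80 dopamine challenge measured with no-wash dye; nearly all actives have a fitted effect of over 65% in size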; also: potency is read from the fitted curve at half-maximal effect
D(1A) dopamine receptor (Homo sapiens), sequence (P21728 whole entry, looked up): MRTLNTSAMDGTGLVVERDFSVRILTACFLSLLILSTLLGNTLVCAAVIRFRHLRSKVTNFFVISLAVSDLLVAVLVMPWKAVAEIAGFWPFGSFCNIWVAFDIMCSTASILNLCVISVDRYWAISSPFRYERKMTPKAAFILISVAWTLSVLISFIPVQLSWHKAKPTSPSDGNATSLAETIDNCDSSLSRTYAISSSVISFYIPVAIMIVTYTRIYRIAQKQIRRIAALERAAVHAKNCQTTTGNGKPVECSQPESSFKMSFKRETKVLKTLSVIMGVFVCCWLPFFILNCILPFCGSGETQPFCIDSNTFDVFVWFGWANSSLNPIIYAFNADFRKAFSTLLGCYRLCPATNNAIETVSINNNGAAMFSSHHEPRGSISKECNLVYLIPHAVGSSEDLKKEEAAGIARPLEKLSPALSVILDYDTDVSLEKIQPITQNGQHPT
How it was run: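 Tetracycline-induced HEK293 T-REx D1 line, force-coupled to calcium flux, read with no-wash calcium dye. Compound added after 10 s baseline, read 180 s for agonism, then EC80 dopamine added and read a further 180 s.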

[2] = Validation screen for small molecules that induce genotoxicity in human embryonic kidney (HEK293T) cells expressing luciferase-tagged ELG1 (AID 493106)
How it was run: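 HEK293T cells expressing luciferase-tagged ELG1, 2,000 cells/well, exposed to compound 16 hr at 37 °C, 5% CO2. Luciferase read after ONE-Glo, 30 min at room temperature; increased signal indicates genetic stress.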

[3] = biological target: ATPase family AAA domain-containing protein 5 (Homo sapiens) (UniProt Q96QE3); assay: Validation screen for small molecules that inhibit ELG1-dependent DNA repair in human embryonic kidney (HEK293T) cells expressing luciferase-tagged ELG1 (AID 493107);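 also: cells co-treated with the DNA-damaging agent 5-fluorouridine alongside compound; series mostly up to about 46 µM; inhibitors lower the ELG1-luciferase luminescence signal; nearly all actives have a fitted effect of over 70% in size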
ATPase family AAA domain-containing protein 5 (Homo sapiens), sequence (Q96QE3 whole entry, looked up, the tested form may be a part): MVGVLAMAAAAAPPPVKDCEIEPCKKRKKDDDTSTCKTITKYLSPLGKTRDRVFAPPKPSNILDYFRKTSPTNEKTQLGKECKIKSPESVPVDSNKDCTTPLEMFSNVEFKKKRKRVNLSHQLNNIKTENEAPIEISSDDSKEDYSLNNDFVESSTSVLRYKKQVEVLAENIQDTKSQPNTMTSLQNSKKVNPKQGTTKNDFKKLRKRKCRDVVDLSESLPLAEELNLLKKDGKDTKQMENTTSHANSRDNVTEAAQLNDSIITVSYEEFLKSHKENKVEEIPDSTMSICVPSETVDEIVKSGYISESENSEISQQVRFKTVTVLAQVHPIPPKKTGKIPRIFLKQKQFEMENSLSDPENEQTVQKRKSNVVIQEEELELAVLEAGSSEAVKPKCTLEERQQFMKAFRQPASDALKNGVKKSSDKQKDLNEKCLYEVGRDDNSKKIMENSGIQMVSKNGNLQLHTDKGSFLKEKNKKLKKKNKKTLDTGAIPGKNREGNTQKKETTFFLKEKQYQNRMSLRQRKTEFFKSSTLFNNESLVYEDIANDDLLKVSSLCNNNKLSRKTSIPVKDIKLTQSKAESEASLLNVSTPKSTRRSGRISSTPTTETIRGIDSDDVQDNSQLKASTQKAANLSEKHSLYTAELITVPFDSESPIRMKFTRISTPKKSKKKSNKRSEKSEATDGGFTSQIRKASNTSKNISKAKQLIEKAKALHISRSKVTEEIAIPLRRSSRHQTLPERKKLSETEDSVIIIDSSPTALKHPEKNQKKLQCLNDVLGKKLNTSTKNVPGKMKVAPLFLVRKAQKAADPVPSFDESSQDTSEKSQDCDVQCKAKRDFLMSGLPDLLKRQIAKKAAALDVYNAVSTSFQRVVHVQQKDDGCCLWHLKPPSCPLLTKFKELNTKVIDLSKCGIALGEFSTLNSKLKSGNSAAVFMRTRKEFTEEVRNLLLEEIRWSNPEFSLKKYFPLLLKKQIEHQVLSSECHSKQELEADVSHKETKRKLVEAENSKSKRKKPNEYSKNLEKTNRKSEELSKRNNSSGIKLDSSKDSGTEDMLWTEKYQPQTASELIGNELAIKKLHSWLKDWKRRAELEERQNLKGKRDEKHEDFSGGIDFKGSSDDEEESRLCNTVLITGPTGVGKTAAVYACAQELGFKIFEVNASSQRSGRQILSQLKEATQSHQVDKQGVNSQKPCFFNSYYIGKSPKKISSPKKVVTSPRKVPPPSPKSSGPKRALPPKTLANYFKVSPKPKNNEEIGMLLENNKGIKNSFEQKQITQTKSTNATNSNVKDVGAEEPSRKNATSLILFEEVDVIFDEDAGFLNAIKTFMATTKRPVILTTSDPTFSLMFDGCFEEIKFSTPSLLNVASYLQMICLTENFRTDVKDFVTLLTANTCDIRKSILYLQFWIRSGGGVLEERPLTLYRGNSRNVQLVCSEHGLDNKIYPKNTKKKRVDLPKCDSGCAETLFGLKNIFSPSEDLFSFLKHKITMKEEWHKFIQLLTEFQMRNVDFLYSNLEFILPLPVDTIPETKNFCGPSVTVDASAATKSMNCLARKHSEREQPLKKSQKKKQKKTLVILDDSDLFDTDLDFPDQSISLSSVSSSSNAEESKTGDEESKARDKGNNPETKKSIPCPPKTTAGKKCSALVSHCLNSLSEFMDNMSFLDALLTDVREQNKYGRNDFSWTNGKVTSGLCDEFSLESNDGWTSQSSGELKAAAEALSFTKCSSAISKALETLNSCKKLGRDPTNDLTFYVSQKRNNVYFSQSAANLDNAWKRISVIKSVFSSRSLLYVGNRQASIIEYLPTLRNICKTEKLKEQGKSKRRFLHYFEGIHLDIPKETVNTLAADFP
How it was run: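 HEK293T cells expressing luciferase-tagged ELG1, 2,000 per well, treated with 5-fluorouridine plus compound for 16 h at 37 C. ONE-Glo luminescence after 30 min at room temperature reports ELG1 reporter level.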

[4] = biological target: Thyrotropin-releasing hormone receptor (Homo sapiens) (UniProt P34981); assay: qHTS for Small Molecule Agonists and Allosteric Enhancers of Human TRH Receptor: Validation Screen for Agonists (AID 493127;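 active = calcium activation more than 3 SD above the typical response in the agonist read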); details: TRH receptor agonist cell assay; at 2 µM; stronger effect = higher value
Thyrotropin-releasing hormone receptor (Homo sapiens), sequence (P34981 whole entry, looked up): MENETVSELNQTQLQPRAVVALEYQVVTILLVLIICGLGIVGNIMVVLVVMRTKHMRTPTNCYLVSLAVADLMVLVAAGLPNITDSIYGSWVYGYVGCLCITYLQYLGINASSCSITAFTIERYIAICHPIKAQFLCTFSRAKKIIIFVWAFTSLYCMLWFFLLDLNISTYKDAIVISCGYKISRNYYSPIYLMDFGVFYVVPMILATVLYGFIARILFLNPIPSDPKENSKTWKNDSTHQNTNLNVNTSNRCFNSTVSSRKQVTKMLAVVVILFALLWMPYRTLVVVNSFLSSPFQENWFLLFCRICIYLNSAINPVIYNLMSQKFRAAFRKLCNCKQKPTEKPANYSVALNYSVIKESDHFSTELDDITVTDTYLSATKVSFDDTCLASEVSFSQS
How it was run: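 TRHR cells loaded with fluo-8 calcium dye; FDSS kinetic fluorescence (Ex 480/Em 530) read at 1 s/cycle after 23 nL compound addition. Agonist-mode calcium response recorded before the 10 nM TRH (EC20) addition.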

[5] = Nrf2 qHTS screen for inhibitors: Validation (AID 493153; active = well fitted inhibition curve with a large enough effect in the main read-out, with a control signal flat, not every such curve was filed as active; also: potency is read from the fitted curve at half-maximal effect); details: Potency: luciferase luminescence; viability change: measured here: cytotoxicity max response
How it was run: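 A549 cells carrying ARE-firefly luciferase reporter, 5000 cells/well in 5% FBS OPTI-MEM, treated with compound over a concentration series for 18-24 h at 37 C. Luciferase luminescence gave Nrf2 activity; CellTiter-Fluor fluorescence gave viability.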

[6] = qHTS for Inhibitors of Cell Surface uPA Generation: Validation Assay (AID 493164)
How it was run: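 RAW 264.7 cells (4000/well) were plated overnight, then exposed for 18 h at 37 C, 5% CO2 to compounds in a 7-point 1:5 titration (2.45 nM–38.3 uM final). Intracellular ATP was read by ATP-Lite luminescence.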

[7] = biological target: Galactokinase (Homo sapiens) (UniProt P51570); assay: qHTS Validation Assay for Inhibitors of Human Galactokinase (GALK) (AID 493189)
Galactokinase (Homo sapiens), sequence (P51570 whole entry, looked up): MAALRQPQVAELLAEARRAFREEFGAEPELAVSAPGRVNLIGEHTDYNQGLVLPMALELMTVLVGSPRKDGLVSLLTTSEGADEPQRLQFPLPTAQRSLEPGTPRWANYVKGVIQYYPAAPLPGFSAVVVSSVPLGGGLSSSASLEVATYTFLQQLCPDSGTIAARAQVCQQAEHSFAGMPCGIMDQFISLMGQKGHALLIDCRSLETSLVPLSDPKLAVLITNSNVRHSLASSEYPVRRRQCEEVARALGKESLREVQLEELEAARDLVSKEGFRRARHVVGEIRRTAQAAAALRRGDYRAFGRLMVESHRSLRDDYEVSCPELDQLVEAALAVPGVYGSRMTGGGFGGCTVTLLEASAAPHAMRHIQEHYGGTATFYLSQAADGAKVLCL
How it was run: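 Enzyme activity is inferred from ATP consumption: human GALK phosphorylates galactose (100 uM) using 35 uM ATP for 1 h at room temperature, and luciferase-based Kinase-Glo Plus reports unconsumed ATP.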

[8] = Validation screen for small molecules that induce DNA re-replication in SW480 colon adenocarcinoma cells (AID 504364)
How it was run: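 SW480 cells (250/well) exposed 48 h at 37 C, 5% CO2, then Hoechst-stained 40 min. Nuclear DNA content imaged by fluorescence scanning (405 nm excitation, 500-530 nm emission); re-replication scored as increased nuclei with elevated intensity.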

[9] = biological target: ATP-dependent 6-phosphofructokinase (Trypanosoma brucei brucei) (UniProt O15648); assay: qHTS Assay to Find Inhibitors of T. brucei phosphofructokinase: hit validation (AID 492961);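 also: luminescence reports ADP formed as PFK phosphorylates fructose-6-phosphate with ATP; series mostly up to about 51 µM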
ATP-dependent 6-phosphofructokinase (Trypanosoma brucei brucei), sequence (O15648 whole entry, looked up): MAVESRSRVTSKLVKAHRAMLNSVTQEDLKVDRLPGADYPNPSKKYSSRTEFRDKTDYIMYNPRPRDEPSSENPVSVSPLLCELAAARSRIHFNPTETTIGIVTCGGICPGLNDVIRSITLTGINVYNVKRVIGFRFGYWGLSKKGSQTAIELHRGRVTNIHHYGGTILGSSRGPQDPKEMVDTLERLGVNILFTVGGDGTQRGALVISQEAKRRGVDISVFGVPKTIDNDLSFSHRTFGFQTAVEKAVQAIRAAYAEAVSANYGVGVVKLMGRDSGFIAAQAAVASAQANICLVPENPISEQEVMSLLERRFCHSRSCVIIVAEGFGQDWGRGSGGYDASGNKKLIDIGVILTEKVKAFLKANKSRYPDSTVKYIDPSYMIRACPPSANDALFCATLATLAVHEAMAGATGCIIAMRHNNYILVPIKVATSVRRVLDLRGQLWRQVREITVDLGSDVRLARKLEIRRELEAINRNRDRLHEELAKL
How it was run: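 PFK 1.25 nM, F6P 0.5 mM, ATP 0.1 mM, MgCl2 5 mM, 0.1 M TEA pH 8.0, Tween20 0.01%, BSA 0.1%; 45 min RT. ADP-Glo two-step detection, luminescence. qHTS titration; curve fitting with curve-class categorization.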

[10] = biological target: Tyrosyl-DNA phosphodiesterase 1 (Homo sapiens) (UniProt Q9NUW8); assay: Confirmation Assay for Inhibitors of Tyrosyl-DNA Phosphodiesterase (TDP1) (AID 489007); details: recombinant human TDP1 enzymatic activity, dose-response; also: potency is read from the fitted curve at half-maximal effect; nearly all actives have a fitted effect of over 40% in size
Tyrosyl-DNA phosphodiesterase 1 (Homo sapiens), sequence (Q9NUW8 whole entry, looked up): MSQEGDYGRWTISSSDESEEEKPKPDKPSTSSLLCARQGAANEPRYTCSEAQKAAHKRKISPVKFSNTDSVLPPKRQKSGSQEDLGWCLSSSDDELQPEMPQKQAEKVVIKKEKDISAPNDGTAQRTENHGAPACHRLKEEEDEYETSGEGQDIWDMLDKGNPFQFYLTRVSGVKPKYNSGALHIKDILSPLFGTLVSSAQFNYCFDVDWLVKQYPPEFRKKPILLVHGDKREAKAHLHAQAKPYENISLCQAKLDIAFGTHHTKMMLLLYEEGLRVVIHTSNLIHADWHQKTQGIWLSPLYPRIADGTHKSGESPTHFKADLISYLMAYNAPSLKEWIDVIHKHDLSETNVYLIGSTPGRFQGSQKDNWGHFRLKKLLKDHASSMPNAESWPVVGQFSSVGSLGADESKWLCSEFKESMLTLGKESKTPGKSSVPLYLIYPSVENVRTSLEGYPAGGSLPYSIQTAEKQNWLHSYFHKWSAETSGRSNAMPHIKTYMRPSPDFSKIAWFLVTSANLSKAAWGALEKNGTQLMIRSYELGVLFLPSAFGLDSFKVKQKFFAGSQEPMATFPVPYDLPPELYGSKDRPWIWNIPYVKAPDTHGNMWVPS
How it was run: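 Recombinant human Tdp1 (1 nM final), expressed in E. coli, preincubated 15 min with compound. Then 15 nM 5'-biotin/3'-phosphotyrosine-FITC DNA substrate added for 5 min at room temperature. AlphaScreen beads (10 ug/ml) added for 10 min; cleavage gives signal loss.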

Compound | Potency [1] | Potency [2] | outcome [3] | activation [4] | Potency [5] | viability change [5] | outcome [6] | outcome [7] | outcome [8] | Potency [9] | Potency [10]
NC(N)=NCCC[C@H](N)C(=O)O | inactive | inactive | inactive | -0.438% (inactive) | inactive | 3.44% | inactive | inactive | inactive |  | 
CC1=C(CC(=O)O)c2cc(F)ccc2/C1=C\c1ccc(S(C)(=O)=O)cc1 | inactive | inactive |  | 0% (inactive) | inactive | -17.2% | inactive | inactive | inactive |  | 
C[C@]12C[C@H](O)[C@H]3[C@@H](CCC4=CC(=O)CC[C@@]43C)[C@@H]1CC[C@@H]2C(=O)CO | inactive | inactive | inactive |  | 6.51 µM (active) | -3.09% | inactive |  |  | inactive | 
CC(CN1c2ccccc2Sc2ccccc21)N(C)C (configuration not stated) | 10 µM (active) | inactive | inactive | 3.12% (inactive) | inactive | 5.51% | inactive | inactive | inactive |  | 
CC[C@H]1CN2CCc3cc(OC)c(OC)cc3[C@@H]2C[C@@H]1C[C@H]1NCCc2cc(OC)c(OC)cc21 | inactive |  |  |  |  |  | inactive | inactive |  |  | 
CC(C)NC[C@H](O)c1ccc(O)c(O)c1 | inactive | inactive | inactive | -0.125% (inactive) and 0.875% (inactive) | inactive | 2.86% and 6.15% | inactive | inactive | inactive |  | 
CSc1ccc2c(c1)C(N1CCN(C)CC1)Cc1ccccc1S2 (configuration not stated) | 0.316 µM (active) | inactive |  | 5.38% (inactive) | inactive | -13.4% | inactive | inactive | inactive | inactive | 
CC1=C(/C=C/C(C)=C/C=C/C(C)=C/C(=O)O)C(C)(C)CCC1 | inactive | inactive | inactive | 0.375% (inactive) | inactive | -3.39% | inactive | inactive | inactive |  | 
COc1ccc(Cl)cc1C(=O)NCCc1ccc(S(=O)(=O)NC(=O)NC2CCCCC2)cc1 | inactive | inactive | inactive | 1% (inactive) |  |  | inactive | inactive | inactive |  | 
C[C@]12CC[C@@H]3c4ccc(O)cc4CC[C@H]3[C@@H]1CCC2=O | inactive | inactive | inactive | 0.812% (inactive) |  |  | inactive | inactive | inactive |  | 
NC1CCN(c2cccc(Cl)n2)CC1 | inactive | inactive | inactive | 1.06% (inactive) | inactive | -3.84% | inactive | inactive | inactive |  | 
C[C@](N)(Cc1ccc(O)cc1)C(=O)O | inactive | inactive | inactive |  | inactive | 3.53% | inactive | inactive | inactive | inactive | 
NC(=O)c1ncn([C@@H]2O[C@H](CO)[C@@H](O)[C@H]2O)n1 | inactive | inactive | inactive | 0.875% (inactive) |  |  |  |  | inactive |  | 
CN1CCN(C2Cc3ccccc3Sc3ccc(Cl)cc32)CC1 (configuration not stated) | 0.199 µM (active) | inactive |  | 0.75% (inactive) | inactive | -10.9% | inactive | inactive | inactive | inactive | 
C=Cc1c(C)c2cc3[nH]c(cc4nc(cc5nc(cc1[nH]2)C(C)=C5CCC(=O)O)C(CCC(=O)O)=C4C)c(C)c3C=C | inactive | inactive | inactive | 0.125% (inactive) |  |  | inactive | inactive | inactive | inactive | 
CCCn1cnc2c1c(=O)n(CCCCC(C)=O)c(=O)n2C | inactive | inactive |  | 1.25% (inactive) | inactive | -13.4% | inactive | inactive | inactive |  | 
CN(C)CCOC(C)(c1ccccc1)c1ccccn1 (configuration not stated) | inactive | inactive | inactive |  | inactive | -4.35% | inactive | inactive | inactive |  | 
N=c1c[n+](N2CCOCC2)[n-]o1 | inactive | inactive |  | 0.5% (inactive) | inactive | 0.362% | inactive | inactive | inactive |  | 
O=Cc1ccccc1C=O |  |  |  |  |  |  |  |  |  |  | 14.1 µM (active)
